aSyn yeast rescue – rescues yeast growth from alpha-synuclein toxicity; hit rate 0.02% among 94,000; Potency, µM (highest dose often 46.1 µM), most hits filed as activators; S. cerevisiae alpha-synuclein toxicity rescue, BacTiter-Glo growth, 24 h; active means well fitted activation curve with a large enough effect; further: 0% is about no effect
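Growth restoration measured by BacTiter-Glo luminescence after 24 hr at 30 deg C; alpha-synuclein yeast, raffinose-pregrown to mid-log, were added at OD600=0.02 in galactose medium onto pinned compounds.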
* hit, by the source's call. This is one part of a sample in which hits are shown more often than they occur. Potency means the concentration at half of the fitted maximal effect.

How did Cc1ccc(NC(=O)CSc2nc(C3CCCC3)nc3c2c(=O)n(C)c(=O)n3C)c(C)c1 do in these assays?
aSyn yeast rescue: inactive

Results for CC(NCC(=O)Nc1ccccc1C(=O)NC1CC1)c1ccco1 (stereo not drawn) ?
aSyn yeast rescue: inactive

How did C#CCSc1n[nH]c(=O)n1-c1cccc(C(F)(F)F)c1 do in these assays?
aSyn yeast rescue: inactive

Results for COc1ccc(-c2oc3ncn4nc(COc5c(C)cccc5C)nc4c3c2-c2ccc(OC)cc2)cc1 ?
aSyn yeast rescue: inactive

How did COc1cccc(-c2cn3c(n2)sc2cc(C(=O)NC4CCCCC4)ccc23)c1 do in these assays?
aSyn yeast rescue: inactive

What do the screens show for `Cc1ccc(NC(=O)c2cc(S(=O)(=O)NC3CCCCCC3)ccc2F)cc1F`?
aSyn yeast rescue: 25µM*

How did Cc1ccc(-n2ncc3c(N4CCN(Cc5ccccc5)CC4)ncnc32)cc1 do in these assays?
aSyn yeast rescue: inactive

What do the screens show for `Cc1ccn2c(Nc3ccc(C(C)C)cc3)c(-c3cccnc3)nc2c1`?
aSyn yeast rescue: inactive

What do the screens show for `COc1cc(-c2nc3cnccn3c2Nc2ccc(C(C)C)cc2)ccc1O`?
aSyn yeast rescue: inactive

How did Cc1ccc(NC(=O)NNC(=O)c2ccc3c(c2)NC(=O)C(C)(C)O3)cc1 do in these assays?
aSyn yeast rescue: inactive

Results for CCc1ccccc1NC(=O)N1CCc2c([nH]c3ccccc23)C1c1ccc(C)cc1 (stereo not drawn) ?
aSyn yeast rescue: inactive

Results for COc1ccc(NC(=O)CSc2nc(-c3cccs3)cc(C(F)(F)F)n2)cc1Cl ?
aSyn yeast rescue: inactive

What do the screens show for `COc1ccc(N2CCN(C(=O)c3cc(NS(=O)(=O)c4ccc(F)cc4)ccn3)CC2)cc1`?
aSyn yeast rescue: inactive

Results for Cc1ccc(Cl)cc1N1CCN(C(=O)CN2C(=O)CSc3c2c(C)nn3-c2ccccc2)CC1 ?
aSyn yeast rescue: inactive

What do the screens show for `COc1ccccc1N1CCN(C(=O)Nc2cn(CC(C)C)c(=O)c3ccccc23)CC1`?
aSyn yeast rescue: inactive

What do the screens show for `Cc1cc(S(=O)(=O)N2CCN(CC(=O)NC(C)(C#N)C3CC3)CC2)ccc1Br` (stereo not drawn)?
aSyn yeast rescue: inactive

What do the screens show for `Cn1c(-n2cccc2)c(-c2c(-c3ccc(F)cc3)[nH]c3c2c(=O)[nH]c(=O)n3C)c(=O)[nH]c1=O`?
aSyn yeast rescue: inactive

How did Cc1ccc(C2c3[nH]c4ccccc4c3CCN2C(=O)CSc2ccccc2)cc1 (stereo not drawn) do in these assays?
aSyn yeast rescue: 14µM*

Results for COc1ccc(CC(=O)NCc2ccc3c(c2)CCN3C(=O)c2ccc(Cl)cc2)cc1 ?
aSyn yeast rescue: inactive

How did COC(=O)c1sc(N2C(=O)c3oc4cc(C)c(C)cc4c(=O)c3C2c2ccccc2F)nc1C (stereo not drawn) do in these assays?
aSyn yeast rescue: inactive

Results for CCOc1ccc(C2c3[nH]c4ccccc4c3CCN2C(=O)CSc2ccccc2)cc1 (stereo not drawn) ?
aSyn yeast rescue: inactive

What do the screens show for `CCn1c(C(=O)Nc2ccc(C)cc2C)cc2sc(Cl)cc21`?
aSyn yeast rescue: inactive

How did Cc1ccc(S(=O)(=O)Nc2ccc3nc(-c4ccc(F)cc4)oc3c2)cc1 do in these assays?
aSyn yeast rescue: inactive

Results for Cc1nn2c(=O)cc(COC(=O)c3cccc(NC(=O)COc4ccccc4C)c3)nc2s1 ?
aSyn yeast rescue: inactive

Results for COc1cccc2sc(N(Cc3cccnc3)C(=O)COc3ccccc3)nc12 ?
aSyn yeast rescue: inactive

How did COc1cc(-c2noc(-c3ccc(NCc4ccccc4)c([N+](=O)[O-])c3)n2)cc(OC)c1OC do in these assays?
aSyn yeast rescue: inactive

Results for COC(=O)C1=C(C)N(c2ccc(OC)c(OC)c2)C(=O)/C1=C\c1cccs1 ?
aSyn yeast rescue: inactive

How did CCCc1cnc2c(c1SCC(=O)Nc1ccc([N+](=O)[O-])cc1)c(=O)n(C)c(=O)n2C do in these assays?
aSyn yeast rescue: inactive

Results for COc1ccc(CCCc2nnc(SCC(=O)Nc3ccccc3F)o2)cc1C ?
aSyn yeast rescue: inactive

What do the screens show for `Cc1cccc(-c2nc(CCNC(=O)c3ccc(Br)o3)cs2)c1`?
aSyn yeast rescue: inactive

Results for Cc1ccc(C2c3[nH]c4ccccc4c3CCN2C(=O)CSCc2ccc(F)cc2)cc1 (stereo not drawn) ?
aSyn yeast rescue: 16µM*

How did COc1cccc(N2CCN(C(=O)c3nn(C)c4c3CSc3ccc(C)cc3-4)CC2)c1 do in these assays?
aSyn yeast rescue: inactive

Results for O=C(Cc1ccccc1)N(Cc1cccnc1)c1nc2c(Cl)cccc2s1 ?
aSyn yeast rescue: 14µM*

Results for Cc1cc(S(=O)(=O)C(CNC(=O)c2ccc(F)c(F)c2)c2cccs2)ccc1F (stereo not drawn) ?
aSyn yeast rescue: inactive

How did CCNS(=O)(=O)c1ccc(-c2ccc(-n3cnnn3)cc2)cc1 do in these assays?
aSyn yeast rescue: inactive

What do the screens show for `Cc1ccc(N2CC(=O)N(NC(=O)CN3CCN(c4ccccc4)CC3)CC2=O)cc1`?
aSyn yeast rescue: inactive

Results for CC(C)CC(NC(=O)CC12CC3CC(CC(C3)C1)C2)C(=O)NC1=NCCS1 (stereo not drawn) ?
aSyn yeast rescue: inactive

Screens (PubChem)
